Here are results for 70 compounds from article PMC4552634, “A New Set of Chemical Starting Points with Plasmodium falciparum Transmission-Blocking Potential for Antimalarial Drug Discovery” (PLoS ONE, 2015).

Among all 13,000 compounds or so, about 3,200 (25%) showed an effect of 50% or more. The list shows a part of the results.

For the assay, the system named is P. falciparum stage V gametocytes. On the set-up: BacTiter-Glo ATP luminescence viability of purified stage V gametocytes in 384-well plates, per cent inhibition versus DMSO. As to conditions: 48 h, 5 µM; inhibitor.
Turning to `CCn1c(-c2cc(C)on2)nc2cnc(Oc3ccc(C(=O)N4CC(=O)N(C)C4C(C)(C)C)cc3)cc21` (stereo not drawn) [TCMDC-134940], the “% Inhibition” value is recorded as 2.551%.

Consider `O=[N+]([O-])c1ccc(C(O)P(=O)(c2ccccc2)c2ccccc2)cc1` (stereo not shown) [TCMDC-125871], for which the “% Inhibition” value was found to be -5.463%. For the compound `CN(C)CCOc1cccc(NC(=O)Nc2ccc(-c3ccccc3)cc2)c1` [TCMDC-139537], the “% Inhibition” value is recorded as 22.41%. In the case of `Fc1ccc2nc(-c3cccc(-c4ccc(CN5CCCCC5)cc4)c3)[nH]c2c1` [TCMDC-133887] it was 2.75%. In the case of `C[C@H](NC(=O)c1c(OC2CN(C(c3ccccc3)c3ccccc3)C2)c(-c2ccccc2)nc2ccccc12)C1CCCCC1` [TCMDC-135543] it was -26.28%; in that of `CC(C)(C)c1ccc2nccc(Nc3cccc(O)c3)c2c1` [TCMDC-138884], 71.55%. For `COc1ccc2nc(C)cc(NN=Cc3ccc(F)cc3)c2c1` [TCMDC-123973] the value was 111.2%. `COc1ccc(CNCc2cccc(-c3ccc(-c4nc5ccc(C(F)(F)F)cc5[nH]4)cc3)c2)cc1` [TCMDC-132723]: the “% Inhibition” value is on record as -32.29%. For `N#Cc1cccc(CNC(=O)c2cccc(Nc3ccnc4ccc(F)cc34)c2)c1` [TCMDC-136309] the value was 21.53%. Turning to `CCCN(CCCN(CCCN(CCC)C(C)C)c1cc(C)nc(Nc2ccc(Cl)cc2)n1)C(C)C` [TCMDC-138003], the “% Inhibition” value is given as 44.69%. In the case of `Cc1cc(Nc2cccc(C(F)(F)F)c2)nc2ccc(NC(=O)c3ccc(=O)[nH]c3)cc12` [TCMDC-125286] it was -51.61%. In the case of `O=S(=O)(NCCN1CCCC1)c1ccc(-c2ccc(CNC3Cc4ccccc4C3)cc2)cc1` [TCMDC-132229] it was 60.05%. For `CN1CCN(c2ccc(-c3nc4c(C(N)=O)c(OCc5cc(Cl)cc(Cl)c5)ccc4[nH]3)cc2)CC1` [TCMDC-133563] the value was 101.6%. For `COc1ccc(-c2nc(NCc3ccccc3)c3cc(OC)c(OC)cc3n2)cc1` [TCMDC-132018], the “% Inhibition” value is 17.4%. On to `OC(CNc1ccnc(Nc2cccc(Cl)c2)n1)c1cccc(F)c1` (stereo not shown) [TCMDC-136573], for which the “% Inhibition” value is recorded as -70.46%. Consider `CC(C)C(=O)NC(c1cccs1)c1cc(Cl)c2cccnc2c1O` (stereo not shown) [TCMDC-123636], for which the “% Inhibition” value came to 43.04%. In the case of `COc1ccc2cc(C(c3nnnn3CC3CCCO3)N3CCc4ccccc43)c(=O)[nH]c2c1` (stereo not drawn) [TCMDC-123534] it was 43.68%; in that of `CN(C)CCCNCc1ccc(-c2ccc(CNCCc3ccccc3)cc2)cc1` [TCMDC-141456], 100.3%.

In the case of `CCCCc1ccccc1NS(=O)(=O)c1ccc(OC)c(N2CCNCC2)c1` [TCMDC-139238], the “% Inhibition” value is on record as 19.7%. In the case of `Cc1cccc2[nH]c(-c3cccc(-c4ccc(NC(=O)C5CCN(C)CC5)cc4)c3)nc12` [TCMDC-132189] it was 100.5%; in that of `Cc1cc(N[C@@H](Cc2ccccc2)C(=O)Nc2ccccc2)nc(NCCc2cccs2)n1` [TCMDC-134814], 131.2%; in that of `CC(Cc1ccc(NC(=O)c2ccc(CNCCc3ccccc3)cc2)cc1)NCCc1cccc(Cl)c1` (stereo not drawn) [TCMDC-139867], 108.4%. In the case of `O=C(C=Cc1ccc(F)cc1)NC1CCC(CCN2CCc3ccc(-c4cnccn4)cc3CC2)CC1` (stereo not shown) [TCMDC-140328] it was 0.8671%; in that of `Cc1cc(NC(=O)c2ccco2)ccc1OC1CCN(Cc2ccccc2)CC1` [TCMDC-133965], 12.37%. For `COc1ccc(CNc2cc(C)nc3sc4c(c23)CCC2(C4)OCCO2)cc1` [TCMDC-138981] the value was -1.212%. In the case of `CCc1c(C)nc(-n2nc(C)cc2NC(=O)C2c3ccccc3Oc3ccccc32)[nH]c1=O` [TCMDC-124932], the “% Inhibition” value is reported as -24.15%. For `CCOC(=O)c1ccc(NC(=O)N[C@@H](Cc2ccc(O)cc2)C(=O)NC2CCN(Cc3ccc4c(c3)OCO4)CC2)cc1` [TCMDC-135257] the value was -19.76%; for `Cc1ccc(-c2nc(N3CCN(C(=O)c4ccco4)CC3)c3ccccc3n2)cc1` [TCMDC-124779], -11.86%. For `COCC(=O)N(Cc1cccc(-c2ccc(CNCCc3ccccc3)cc2)c1)C1CCN(Cc2ccccc2)CC1` [TCMDC-140536] the value was 103%; for `O=C(Nc1ccc2c(c1)CCN(C1CCC1)CC2)c1ccc(-c2cn3ccccc3n2)cc1` [TCMDC-135460], 75.27%; for `CCOC(=O)N1NC(=O)N(c2ccccc2)C1(c1ccccc1)c1ccccc1` [TCMDC-142002], -11.41%. For `Cc1cc(OC(C)C(=O)N2CCc3ccccc32)ccc1Cl` (stereo not shown) [TCMDC-123696] the value was 25.65%.

With `CCOC(=O)c1ccc(NC(=O)N[C@@H](Cc2ccccc2)C(=O)NC2CCN(Cc3ccc(O)c(OC)c3)C2)cc1` (stereo partly shown) [TCMDC-140503], the “% Inhibition” value is -11.63%.

Consider `CC(C)CNCc1ccc(-c2ccc(CN(C(=O)NCCc3ccccc3)C3CCN(Cc4ccccc4)CC3)cc2)cc1` [TCMDC-140623], for which the “% Inhibition” value is on record as 92.24%. For `CC(=O)Nc1ccc(CNC2Cc3ccc(-c4ccc(Cl)c(Cl)c4)cc3C2)cc1` (stereo not drawn) [TCMDC-133070], the “% Inhibition” value is 12.53%. For `CCCCCOc1c(CCC)cc(Cc2cnc(N)nc2N)cc1CCC` [TCMDC-137287] the value was -6.135%. For `CCOC(=O)c1ccc(OCc2ccc(-c3ccccc3)cc2)cc1` [TCMDC-131397] the value was 4.826%. In the case of `O=C1COC2(CN1C1CCN(Cc3ccc(O)c(Cl)c3)C1)c1ccccc1-c1ccccc12` (stereo not drawn) [TCMDC-136342] it was -3.473%; in that of `CC(C)c1ccc(Cn2cc(-c3ccncc3)c3cc(OCc4ccccc4)ccc32)cc1` [TCMDC-137225], 2.514%. Consider `CCNc1cc(C)nc(Nc2ccc(NS(=O)(=O)c3cc(OC)ccc3OC)cc2)n1` [TCMDC-124953], for which the “% Inhibition” value is -19.07%. In the case of `Cc1cccn2c(=O)c3cc(C(=O)NC(C)c4ccccc4)c(=N)n(CCc4ccccc4)c3nc12` (stereo not shown) [TCMDC-124469] it was -59.42%. For `Cc1c(O)cccc1Nc1ccnc2ccc(C(F)(F)F)cc12` [TCMDC-138246] the value was -8.539%; for `COc1ccccc1/C=C/C(=O)N(C)C1CCN(CCCCCNC(=O)/C=C/c2ccc(Cl)c(Cl)c2)C1` (stereo not drawn) [TCMDC-139996], 13.3%; for `Cc1ccc(OC2CCN(c3ccc(C(=O)NC4CC4)cn3)CC2)cc1` [TCMDC-134059], 7.555%. For `CN1CCN(c2ccnc3ccc(NC(=O)Cc4cccc(Cl)c4Cl)cc23)CC1` [TCMDC-139274] the value was -28.12%; for `Cc1ccccc1Oc1ccc(Nc2ccnc(Nc3cccc(C(N)=O)c3)n2)cc1C(F)(F)F` [TCMDC-138601], 1.674%.

As to `COc1ccccc1Nc1nc(C)cc(NCc2ccc(-n3ccnc3)cc2)n1` [TCMDC-133452], the “% Inhibition” value stood at 11.88%. Turning to `Oc1ccc(CN2CCN(CCOC(c3ccccc3)c3ccccc3)CC2)cc1Cl` [TCMDC-135690], the “% Inhibition” value was -0.9629%. Take `CN(C)c1cc(C(=O)N[C@@H](Cc2ccccc2)[C@H](O)CNC2CCCCC2)cc2[nH]ccc12` [TCMDC-136317]: the “% Inhibition” value is -94.17%. Regarding `CN(C)C1CCN(CC#Cc2cc3ncnc(Nc4ccc(OCc5cccc(F)c5)c(Cl)c4)c3s2)CC1` [TCMDC-138804], the “% Inhibition” value was 11.68%. Turning to `N#Cc1ccc2c(c1)CCN(CCC1CCC(NC(=O)/C=C/c3nc4ccccc4s3)CC1)CC2` (stereo not drawn) [TCMDC-139686], the “% Inhibition” value was found to be -32.82%. For `Cc1ccc(NC(=O)Nc2ccc(Br)cc2)cc1OCCN(C)C` [TCMDC-140087] the value was -42.58%; for `Cc1ccc(S(=O)(=O)NC2=NC(C)(C)N(OCc3ccc(Cl)c(Cl)c3)C(N)=N2)cc1` [TCMDC-131711], 22.12%.

For `CCNc1cc(C(=O)N[C@@H](Cc2ccccc2)[C@H](O)CNCCc2cccc3ccccc23)cc(N2CCCC2=O)c1` [TCMDC-134568], the “% Inhibition” value is reported as -9.566%. For `CCOC(=O)CNCC(=O)c1ccc(OCc2ccccc2)cc1` [TCMDC-131777] the value was 33.46%. Regarding `COCCNCc1cccc(-c2cccc(CNC3CCN(Cc4ccccc4)CC3)c2)c1` [TCMDC-140481], the “% Inhibition” value is given as 99.88%.

In the case of `CC1CCC(NCc2ccc3c(CNC4CCC(C)CC4)c(O)ccc3c2O)CC1` (stereo not shown) [TCMDC-137587], the “% Inhibition” value is reported as -63.23%. In the case of `COc1cccc(Cn2ccc3c4c(N)nc(N)nc4ccc32)c1` [TCMDC-137811] it was 100%. In the case of `O=C(NCCNc1ccnc(Nc2ccc(F)cc2)n1)Nc1ccc2c(c1)OCO2` [TCMDC-133641] it was -26.39%; in that of `Cc1cc(NCCC(=O)NCCOc2ccccc2)nc(NCCc2ccc(F)cc2)n1` [TCMDC-134865], 48.39%; in that of `O=C(c1ccccc1N=Nc1c(-c2ccccc2)[nH]n(-c2ccccc2)c1=O)N1CCOCC1` [TCMDC-125746], -15.29%. In the case of `O=C(C=Cc1ccc(Cl)c(Cl)c1)NCCCCCN1CCC(CCNS(=O)(=O)c2ccc(Br)cc2)CC1` [TCMDC-139586] it was 95.36%. As to `CC(Cc1ccc(OCC(=O)NCC2CCN(CCc3cccc(Cl)c3)CC2)cc1)NCCc1cccc(Cl)c1` (stereo not shown) [TCMDC-139834], the “% Inhibition” value is listed as 46.25%. In the case of `CCOC(=O)c1c(C)n(-c2ccccc2)c2ccc(OC(=O)COc3ccc(Cl)cc3Cl)cc12` [TCMDC-124380] it was -46.8%. Consider `O=C(Nc1ccc2c(c1)CCC2)c1ccc(N2CCN(c3ccncc3)CC2)cn1` [TCMDC-135155], for which the “% Inhibition” value is recorded as 0.5792%. For `CCCCCCN(C(=O)OCc1ccccc1)C1CCN(C(=O)OC(C)(C)C)CC1C(=O)OCC` (stereo not shown) [TCMDC-140339] the value was 26.28%.

Turning to `CC(C)c1ccc(NC(=O)c2cccc(CN3CCCN(Cc4cccc(C#N)c4)CC3)c2)cc1` [TCMDC-135975], the “% Inhibition” value is given as 18.13%. For `CCCCNCc1ccc(-c2nc(CN(CCCn3ccnc3)C(=O)NC3CC3c3ccccc3)cs2)cc1` (stereo not shown) [TCMDC-141638] the value was 80.86%; for `Cc1[nH]c(C)c(-c2ccc(OCc3cc(F)cc(F)c3)nc2)c(=O)c1Br` [TCMDC-135683], 58.89%; for `Cc1ccccc1C1CCN(C2CCC(NC(=O)/C=C/c3ccc4c(c3)OC(F)(F)O4)CC2)CC1` (stereo not shown) [TCMDC-133520], -82.53%.

A word on the % Inhibition: it is the drop in the measured response relative to a control, in per cent.
